Test results: PubChem BioAssay (Tox21)
Records with an inconclusive call do not appear. Calls of active or inactive are those of the source. Unless noted, calls come from the whole dose curve; as a rule, active = well fitted curve in the direction sought with a large enough effect in the repeat runs; inconclusive = weak or mixed curves; inactive = no such curve, though single readings can be large; an effect the other way counts as inactive or inconclusive.

Assays:
[1] = target: Aryl hydrocarbon receptor (Homo sapiens) (UniProt P35869); assay: qHTS assay to identify small molecule that activate the aryl hydrocarbon receptor (AhR) signaling pathway (AID 743085);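 note: HG2L7.5c1 human HepG2 liver cells with stably integrated DRE-driven firefly reporter; series mostly up to about 70 µM; nearly all actives have a fitted effect of over 15% in size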
Chain of Aryl hydrocarbon receptor (Homo sapiens) (P35869 whole entry, looked up): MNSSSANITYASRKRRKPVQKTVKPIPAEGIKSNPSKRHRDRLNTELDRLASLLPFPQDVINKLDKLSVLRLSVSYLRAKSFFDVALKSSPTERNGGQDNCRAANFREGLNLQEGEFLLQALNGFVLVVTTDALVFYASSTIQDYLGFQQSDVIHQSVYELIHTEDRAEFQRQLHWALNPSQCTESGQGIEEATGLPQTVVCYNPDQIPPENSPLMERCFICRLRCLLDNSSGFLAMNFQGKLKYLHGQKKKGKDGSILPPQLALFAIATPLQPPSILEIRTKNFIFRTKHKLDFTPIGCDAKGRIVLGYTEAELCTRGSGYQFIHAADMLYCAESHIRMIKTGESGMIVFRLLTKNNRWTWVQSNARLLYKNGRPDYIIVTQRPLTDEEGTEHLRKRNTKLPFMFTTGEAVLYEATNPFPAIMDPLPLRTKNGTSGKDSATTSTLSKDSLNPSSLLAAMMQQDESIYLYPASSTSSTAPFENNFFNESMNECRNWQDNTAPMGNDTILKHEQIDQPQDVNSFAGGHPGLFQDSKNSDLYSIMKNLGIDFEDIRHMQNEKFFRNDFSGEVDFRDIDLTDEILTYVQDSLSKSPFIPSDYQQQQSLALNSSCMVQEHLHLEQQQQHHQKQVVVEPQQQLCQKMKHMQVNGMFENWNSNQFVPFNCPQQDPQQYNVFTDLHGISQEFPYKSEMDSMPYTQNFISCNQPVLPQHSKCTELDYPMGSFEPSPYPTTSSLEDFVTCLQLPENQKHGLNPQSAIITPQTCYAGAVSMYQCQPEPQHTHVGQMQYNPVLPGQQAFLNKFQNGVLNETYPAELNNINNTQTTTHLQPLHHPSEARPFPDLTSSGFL
Outline: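 Luminescence (ONE-Glo) from a dioxin-responsive-element luciferase reporter in HG2L7.5c1 HepG2 cells after 24 hr compound exposure at 37C; viability measured by CellTiter-Fluor fluorescence beforehand.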

[2] = qHTS assay to identify small molecule that activate the aryl hydrocarbon receptor (AhR) signaling pathway - cell viability counter screen (AID 743086);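 note: HepG2 liver cells carrying the AhR DRE luciferase reporter; series mostly up to about 70 µM; nearly all actives have a fitted effect of over 45% in size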
Outline: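 HepG2-AhR-luc (HG2L7.5c1) cells, 4000/well, treated 24 h at 37 C with compound; viability measured as CellTiter-Fluor fluorescence after 30 min in the same wells as the luciferase read.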

[3] = target: Peroxisome proliferator-activated receptor gamma (Homo sapiens) (UniProt P37231); assay: qHTS assay to identify small molecule agonists of the peroxisome proliferator-activated receptor gamma (PPARg) signaling pathway (AID 743094; active = well fitted activation curve with a large enough effect in the signal ratio in the repeat runs, not every such curve was filed as active; the % refers to the signal ratio)
Chain of Peroxisome proliferator-activated receptor gamma (Homo sapiens) (P37231 whole entry, looked up): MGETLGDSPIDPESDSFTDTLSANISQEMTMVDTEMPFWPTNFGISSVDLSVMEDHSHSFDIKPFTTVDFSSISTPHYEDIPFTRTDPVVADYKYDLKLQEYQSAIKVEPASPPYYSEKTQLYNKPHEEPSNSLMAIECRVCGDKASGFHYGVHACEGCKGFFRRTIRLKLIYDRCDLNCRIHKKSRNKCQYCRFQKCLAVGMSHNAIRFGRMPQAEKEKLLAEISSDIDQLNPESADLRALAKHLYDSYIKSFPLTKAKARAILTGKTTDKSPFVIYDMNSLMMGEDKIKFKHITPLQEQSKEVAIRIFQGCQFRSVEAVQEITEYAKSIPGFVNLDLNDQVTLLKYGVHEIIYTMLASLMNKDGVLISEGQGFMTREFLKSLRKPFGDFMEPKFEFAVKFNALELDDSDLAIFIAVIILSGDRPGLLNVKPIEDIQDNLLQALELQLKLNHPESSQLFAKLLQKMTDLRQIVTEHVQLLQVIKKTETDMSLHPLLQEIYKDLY
Outline: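 Cells from the PPARg UAS-bla HEK293H line are plated and incubated 5 h at 37C. Compounds in DMSO are pinned in and left 17 h at 37C. LiveBLAzer B/G substrate is then added for 1 h at room temperature before fluorescence is measured.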

[4] = qHTS assay to identify small molecule antagonists of the peroxisome proliferator-activated receptor gamma (PPARg) signaling pathway - cell viability counter screen (AID 743194); note: nearly all actives have a fitted effect of over 55% in size
Outline: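 Cytotoxicity counter screen in PPARg-bla HEK293H cells, same wells as reporter assay. Compounds plus 50 nM rosiglitazone (final) for 17 h at 37 C, then viability read by CellTiter-Glo luminescence.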

[5] = qHTS assay for small molecule agonists of the antioxidant response element (ARE) signaling pathway (AID 743202; active = well fitted activation curve with a large enough effect in the signal ratio in the repeat runs, not every such curve was filed as active; the % refers to the signal ratio)
Outline: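 HepG2 ARE-bla reporter line, 2,000 cells/well; 5 h preincubation 37 C/5% CO2; compound (DMSO) 16 h 37 C; B/G FRET substrate 2 h RT; fluorescence intensity.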

[6] = qHTS assay for small molecule agonists of the antioxidant response element (ARE) signaling pathway - cell viability counter screen (AID 743203; calls by dose curve; note: nearly all actives have a fitted effect of over 55% in size)
Outline: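 Cytotoxicity was tested in parallel with the ARE reporter screen. ARE-bla HepG2 cells were exposed to compounds for 16 hrs, and viability was taken from CellTiter-Glo luminescence.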

[7] = qHTS assay for small molecule activators of the heat shock response signaling pathway - cell viability counter screen (AID 743209); note: nearly all actives have a fitted effect of over 50% in size
Outline: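 Cytotoxicity counter screen run in parallel with the HSE beta-lactamase reporter, using the same wells. HeLa HSE-bla cells received compound for 5 h at 37 C; ATP-based CellTiter-Glo luminescence was measured after 30 min at room temperature.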

[8] = qHTS assay for small molecule activators of the heat shock response signaling pathway (AID 743210; active = well fitted activation curve with a large enough effect in the signal ratio in the repeat runs, with a control signal flat, not every such curve was filed as active; the % refers to the signal ratio;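 note: HeLa cells with beta-lactamase reporter driven by heat shock elements; series mostly up to about 63 µM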)
Outline: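 Beta-lactamase reporter read-out: FRET substrate fluorescence after 2.5 h at RT, following 5 h compound treatment at 37 C of HeLa cells carrying HSE-driven bla reporter; quantitative HTS format.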

[9] = qHTS assay to identify small molecule agonists of the peroxisome proliferator-activated receptor delta (PPARd) signaling pathway - cell viability counter screen (AID 743211); note: nearly all actives have a fitted effect of over 55% in size; note: potency is the fitted concentration of half-maximal effect
Outline: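 Viability was measured as CellTiter-Glo luminescence (30 min, room temperature) in the same wells as the beta-lactamase readout. GeneBLAzer PPARd UAS-bla HEK293H cells received compound after 5 h plating and were incubated 17 h at 37 C.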

[10] = target: Peroxisome proliferator-activated receptor delta (Homo sapiens) (UniProt Q03181); assay: qHTS assay to identify small molecule agonists of the peroxisome proliferator-activated receptor delta (PPARd) signaling pathway (AID 743212; calls by dose curve)
Chain of Peroxisome proliferator-activated receptor delta (Homo sapiens) (Q03181 whole entry, looked up): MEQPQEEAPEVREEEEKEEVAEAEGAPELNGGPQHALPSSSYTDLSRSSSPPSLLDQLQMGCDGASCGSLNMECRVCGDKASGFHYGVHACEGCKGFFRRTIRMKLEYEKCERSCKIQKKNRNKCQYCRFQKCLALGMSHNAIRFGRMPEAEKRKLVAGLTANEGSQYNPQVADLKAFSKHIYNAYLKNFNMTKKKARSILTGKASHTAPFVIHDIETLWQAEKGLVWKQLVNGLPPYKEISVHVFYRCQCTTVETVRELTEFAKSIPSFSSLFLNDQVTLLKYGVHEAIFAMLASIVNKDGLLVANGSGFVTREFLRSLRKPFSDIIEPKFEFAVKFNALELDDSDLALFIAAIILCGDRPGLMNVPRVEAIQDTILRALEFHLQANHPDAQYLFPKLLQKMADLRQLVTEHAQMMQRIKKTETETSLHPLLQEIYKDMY
Outline: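 Read-out: beta-lactamase FRET fluorescence after 2 h room-temperature incubation with LiveBLAzer B/G substrate. Cells were HEK293H carrying a UAS-bla reporter for PPARd, treated at 37 C with DMSO-dissolved compounds.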

[11] = qHTS assay to identify small molecule antagonists of the farnesoid-X-receptor (FXR) signaling pathway - cell viability counter screen (AID 743221; active = well fitted cell-killing curve with a large enough effect in the repeat runs, not every such curve was filed as active; note: nearly all actives have a fitted effect of over 50% in size)
Outline: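 Cytotoxicity counter screen run in the FXR-bla reporter wells: HEK 293T cells exposed to compound with 50 uM (final) chenodeoxycholic acid for 16 h, 37 C, then viability measured by CellTiter-Glo luminescence after 30 min, room temperature.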

[12] = target: Vitamin D3 receptor (Homo sapiens) (UniProt P11473); assay: qHTS assay to identify small molecule agonists of the vitamin D receptor (VDR) signaling pathway (AID 743222; calls by dose curve)
Chain of Vitamin D3 receptor (Homo sapiens) (P11473 whole entry, looked up): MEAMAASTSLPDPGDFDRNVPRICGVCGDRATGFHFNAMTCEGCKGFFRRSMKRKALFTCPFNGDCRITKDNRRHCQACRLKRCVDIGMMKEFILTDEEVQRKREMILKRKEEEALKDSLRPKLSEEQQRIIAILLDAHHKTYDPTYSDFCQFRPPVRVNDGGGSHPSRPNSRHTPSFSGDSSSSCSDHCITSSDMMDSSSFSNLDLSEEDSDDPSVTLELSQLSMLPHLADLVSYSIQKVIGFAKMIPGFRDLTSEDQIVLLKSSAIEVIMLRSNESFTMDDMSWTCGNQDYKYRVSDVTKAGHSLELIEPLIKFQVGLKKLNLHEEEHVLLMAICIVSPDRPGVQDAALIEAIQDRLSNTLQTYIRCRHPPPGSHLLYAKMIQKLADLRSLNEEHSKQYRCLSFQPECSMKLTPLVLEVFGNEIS
Outline: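 Cells carrying a VDR-driven beta-lactamase reporter are seeded at 2,000 per well and rested 4 h. Compounds in DMSO are added for 16 h at 37C, and FRET substrate fluorescence is measured after 2 h at room temperature.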

[13] = target: Vitamin D3 receptor (Homo sapiens) (UniProt P11473); assay: qHTS assay to identify small molecule antagonists of the vitamin D receptor (VDR) signaling pathway (AID 743223; active = well fitted inhibition curve with a large enough effect in the signal ratio in the repeat runs, not every such curve was filed as active; the % refers to the signal ratio)
Outline: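 Antagonist mode: compound added to VDR-bla cells alongside agonist 1alpha,25-dihydroxyvitamin D3 (3 nM final), incubation 16 h at 37C. Read-out is LiveBLAzer FRET fluorescence, 2 h at room temperature.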

[14] = qHTS assay to identify small molecule agonists of the vitamin D receptor (VDR) signaling pathway - cell viability counter screen (AID 743224); note: series mostly up to about 63 µM; nearly all actives have a fitted effect of over 50% in size
Outline: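 Cells: VDR-bla, 2,000/well, settled 4 h. Treatment: compounds in DMSO, 16 h, 37C/5% CO2. Readout: CellTiter-Glo luminescence after 30 min RT.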

[15] = target: Peroxisome proliferator-activated receptor delta (Homo sapiens) (UniProt Q03181); assay: qHTS assay to identify small molecule antagonists of the peroxisome proliferator-activated receptor delta (PPARd) signaling pathway (AID 743215; active = well fitted inhibition curve with a large enough effect in the signal ratio in the repeat runs, not every such curve was filed as active; the % refers to the signal ratio;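 note: cells stimulated with agonist L165041 at 300 nM final during compound exposure; series mostly up to about 62 µM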)
Outline: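 Cells: HEK293H with a UAS-driven beta-lactamase reporter responsive to PPARd. Compounds were co-added with L165041 (300 nM, final) and incubated 17 h at 37 C before a 2 h room-temperature FRET substrate step and fluorescence reading.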

[16] = target: Peroxisome proliferator-activated receptor gamma (Homo sapiens) (UniProt P37231); assay: qHTS assay to identify small molecule antagonists of the peroxisome proliferator-activated receptor gamma (PPARg) signaling pathway (AID 743191; calls by dose curve; note: potency is the fitted concentration of half-maximal effect; nearly all actives have a fitted effect of over 30% in size)
Outline: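 GeneBLAzer PPARg UAS-bla HEK293H cells, 5 h post-plating, exposed to compounds 17 h at 37C. LiveBLAzer B/G FRET substrate added for 1 h at room temperature; beta-lactamase reporter read by fluorescence intensity.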

[17] = target: Bile acid receptor (Homo sapiens) (UniProt Q96RI1); assay: qHTS assay to identify small molecule antagonists of the farnesoid-X-receptor (FXR) signaling pathway (AID 743217; active = well fitted inhibition curve with a large enough effect in the signal ratio in the repeat runs, not every such curve was filed as active; the % refers to the signal ratio)
Chain of Bile acid receptor (Homo sapiens) (Q96RI1 whole entry, looked up): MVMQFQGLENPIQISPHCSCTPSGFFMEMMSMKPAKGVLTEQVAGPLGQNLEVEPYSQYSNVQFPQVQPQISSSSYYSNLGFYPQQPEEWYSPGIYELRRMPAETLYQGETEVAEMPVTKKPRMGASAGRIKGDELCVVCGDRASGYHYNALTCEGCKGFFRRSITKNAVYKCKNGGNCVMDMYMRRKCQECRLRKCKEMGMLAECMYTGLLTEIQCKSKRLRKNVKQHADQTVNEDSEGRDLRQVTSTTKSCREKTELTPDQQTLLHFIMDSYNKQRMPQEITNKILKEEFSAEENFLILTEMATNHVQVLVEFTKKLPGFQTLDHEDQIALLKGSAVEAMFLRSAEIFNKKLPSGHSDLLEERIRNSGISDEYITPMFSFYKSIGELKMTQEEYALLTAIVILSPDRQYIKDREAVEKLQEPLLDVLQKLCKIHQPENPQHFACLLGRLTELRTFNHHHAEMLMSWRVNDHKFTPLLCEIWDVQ
Outline: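 Cells carrying a UAS-driven beta-lactamase reporter (GeneBLAzer FXR-UAS-bla HEK 293T) were plated and rested 5 h at 37 °C. Compounds in DMSO were added alongside chenodeoxycholic acid agonist at 50 uM final and left 16 h at 37 °C before FRET substrate readout.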

[18] = target: Bile acid receptor (Homo sapiens) (UniProt Q96RI1); assay: qHTS assay to identify small molecule agonists of the farnesoid-X-receptor (FXR) signaling pathway (AID 743220; active = well fitted activation curve with a large enough effect in the signal ratio in the repeat runs, not every such curve was filed as active; the % refers to the signal ratio)
Outline: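 FXR-UAS-bla HEK 293T cells carrying a UAS-driven beta-lactamase reporter were plated for 5 h at 37C/5% CO2, then exposed to DMSO-dissolved Tox21 10K compounds for 16 h at 37C. A LiveBLAzer B/G FRET substrate was loaded for 2 h at room temperature before fluorescence reading.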

[19] = qHTS assay to identify small molecule agonists of the farnesoid-X-receptor (FXR) signaling pathway - cell viability counter screen (AID 743218); note: nearly all actives have a fitted effect of over 45% in size
Outline: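 Cells were seeded, left 5 h at 37 C and 5% CO2, then dosed with compound in DMSO for 16 h. After the beta-lactamase FRET read, CellTiter-Glo was added and luminescence measured 30 min later.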

[20] = qHTS assay to identify small molecule antagonists of the peroxisome proliferator-activated receptor delta (PPARd) signaling pathway - cell viability counter screen (AID 743213); note: nearly all actives have a fitted effect of over 50% in size
Outline: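 CellTiter-Glo was added to PPARd-bla HEK293H wells following 17 h compound treatment in the presence of 300 nM L165041. Luminescence was recorded after 30 min at room temperature.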

Measured: Potency

C=CC1CC2C=CC1C2 (stereo not drawn)
not listed: [15] | [16] | [17] | [18] | [19] | [20]
inactive: all other assays above

CCCCC(CC)CN1C(=O)C2C3C=CC(C3)C2C1=O (stereo not drawn)
inactive: [1] | [2] | [3] | [4] | [5] | [6] | [10] | [15] | [12]

CCOC(=O)NCCOc1ccc(Oc2ccccc2)cc1
active: [16] 38.9 µM
not listed: [4] | [5] | [15] | [19] | [20]
inactive: all other assays above

COC(C)(C)CCO
not listed: [16] | [17] | [18] | [20]
inactive: all other assays above

O=C(O)c1ccccc1Cl
not listed: [7] | [9] | [16] | [19]
inactive: all other assays above

c1ccc(CNCCNCc2ccccc2)cc1
not listed: [12] | [16] | [17] | [18]
inactive: all other assays above

COc1cc(Cl)ccc1Oc1ccc(Cl)cc1Cl
active: [9] 47.6 µM
not listed: [14] | [16] | [18]
inactive: all other assays above

C=C1[C@H]2CC[C@@H]3[C@H]2C(C)(C)CCC[C@]13C
not listed: [9] | [12] | [13] | [16] | [20]
inactive: all other assays above

C[C@@H](c1ncncc1F)C(O)(Cn1cncn1)c1ccc(F)cc1F (stereo partly drawn)
not listed: [9] | [12] | [13] | [16] | [18]
inactive: all other assays above
